Assay outcomes (PubChem)
This is a sample that favours compounds with a hit; in the whole collection about 19% have one here.
DT40 TDP1 no CPT = qHTS for Inhibitors of human tyrosyl-DNA phosphodiesterase 1 (TDP1): qHTS in cells in absence of CPT; DT40 Tdp1-/- hTDP1 cells, no CPT, ATP luminescence, 48 h; Potency, µM (titrated, usually from 46.2 µM), without a hit: top-dose activity change, negative = growth inhibition, usual class: inhibitors; 15% of 420,000 active; AID 686978, 2013; also: nearly all actives have a fitted effect of over 55% in size
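Luminescent ATP content (CellTiter-Glo) served as the growth readout. Knockout chicken DT40 cells expressing human TDP1 were exposed to compounds without camptothecin for a minimum 48 hr at 37 °C.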
TDP1 cell CPT = growth inhibition of DT40 Tdp1-/-;hTDP1 cells with camptothecin (screen for TDP1 inhibitors); 12% of 420,000 active; Potency, µM (doses to about 46.2 µM), inactives show at the top dose activity change, negative = growth inhibition, usual class: inhibitors; chicken DT40 Tdp1-/-;hTDP1 cells + 20 nM CPT, ATP luminescence, 48 h; also: nearly all actives have a fitted effect of over 55% in size
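Cell growth measured by CellTiter-Glo luminescence after a minimum 48 h, 37 C compound exposure with 20 nM CPT in Tdp1-knockout DT40 cells stably expressing hTDP1, seeded 400/well; qHTS titration format.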
HT1080NT lethal = kills 2HG-producing HT-1080-NT fibrosarcoma cells | AID 686970 | HT-1080-NT fibrosarcoma viability, CellTiter-Glo ATP luminescence, 48 h | 1.6% of 360,000 active | Potency, µM (series often up to 46.1 µM), without a hit: at the highest dose activity, negative = less viability, actives largely listed as cytotoxic;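 also: NT is the 2HG producing partner of a matched IDH1 knockdown line; 0% = DMSO-treated cells and -100% = media-only wells without cells; nearly all actives have a fitted effect of over 55% in size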
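Toxicity toward the 2HG-producing NT line was scored as %Activity, normalised to DMSO and no-cell wells, from CellTiter-Glo luminescence after 48 hours' treatment.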
KB-V1 MDR tox = KB-V1 MDR subline cytotoxicity. 3.4% of 400,000 active. KB-V1 MDR cells viability, CellTiter-Glo, 72 h. Potency, µM (series often up to 46.1 µM), actives largely listed as cytotoxic; also: nearly all actives have a fitted effect of over 60% in size
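Cells of the MDR subline KB-V1 are plated, dosed with compound at multiple concentrations, and incubated 72 h at 37 degrees C; CellTiter-Glo is then added and luminescence read after 10 min.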
KB-3-1 tox = kills parental KB-3-1 adenocarcinoma cells | KB-3-1 viability, CellTiter-Glo ATP luminescence, 72 h | Potency, µM (doses to about 46.1 µM), actives largely listed as cytotoxic | 1.4% of 400,000 active | AID 1347075; also: nearly all actives have a fitted effect of over 60% in size
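Luminescent ATP read-out (CellTiter-Glo) measures survival of drug-naive KB-3-1 cells after 72 h compound exposure at 37 °C. Titration series was screened from lowest to highest concentration, with DMSO vehicle plates as background controls.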
HT1080 IDH1KD tx = toxicity to HT-1080 IDH1 knockdown cells (counter line); HT-1080 IDH1 knockdown viability, ATP luminescence, 48 h; Potency, µM (top dose mostly 46.1 µM), without a hit: at the top dose activity, negative = toxicity, most hits filed as cytotoxic; 2% of 360,000 active; AID 686971;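 also: 0% = DMSO wells and -100% = cell-free medium wells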
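Cytotoxicity counter-line: IDH1KD HT-1080, 48 h, CellTiter-Glo. Curves classed by r2, magnitude and activity.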
* marks the source's active call; other numbers are inactive results; i = inactive; ? = inconclusive; · = no result given. Calls follow the shape of the dose curve; as a rule, active = well fitted curve in the direction sought with a large enough effect; inconclusive = small, poorly fitted or top-dose-only effect, or another doubt; inactive = no such curve, though single readings can be large; an effect the other way counts as inactive or inconclusive. Unless noted, % is scaled to controls: 0 for no effect and ±100 for the full control effect; potency is read from the fitted curve at half-maximal effect.

SMILES | DT40 TDP1 no CPT | TDP1 cell CPT | HT1080NT lethal | KB-V1 MDR tox | KB-3-1 tox | HT1080 IDH1KD tx
CC1(C)Cc2c(c(N3CCOCC3)nc3sc(-c4ccc(C(=O)O)o4)c(N)c23)CO1 | ? | -8% | 5% | ? | ? | 10%
CCOC(=O)c1cc(-c2ccccc2)n(CC(=O)Nc2cccc(OC)c2)c1C | 5.8µM* | ? | -25% | i | i | ?
CCCC(=O)NC(c1ccccc1Cl)c1ccc2cccnc2c1O (centres undefined) | 5.2µM* | 3.3µM* | ? | ? | ? | ?
O=C(Nc1ccc(N2CCCCC2)cc1)c1ccc(F)cc1F | -10% | -22% | -9% | i | i | -1%
O=C(Nc1nc(-c2ccccc2)c(-c2ccccc2)o1)c1ccc(F)cc1 | 8.2µM* | 9.2µM* | -27% | ? | ? | ?
O=C(CSc1ccc(Cl)cc1)Nn1cnnc1 | ? | 18µM* | 0% | i | i | -4%
COC[C@H]1CCCN1c1ccc2c(c1)O[C@H](COCc1ccccc1)CN([C@H](C)c1ccccc1)S2(=O)=O | 18µM* | ? | 3% | ? | i | -1%
Cc1ccsc1/C=N\NC(=O)Cn1nnc2ccccc21 | 18µM* | ? | -21% | ? | ? | ?
C(=C\c1ccccc1)/CN1CCN(C(c2cccs2)c2nnnn2C2CCCC2)CC1 (centres undefined) | ? | ? | ? | i | ? | ?
CCCCn1c(C2CC(=O)N(c3ccc(OCC)cc3)C2)nc2ccccc21 (centres undefined) | ? | 21µM* | · | i | i | ·
CN(C)c1ccc(C=Nc2ccc(/C=C3\C=Cc4ccccc43)cc2)cc1 | ? | -29% | · | i | i | ·
CCOC(=O)c1c(NC(=O)CCC(=O)N(CC)CC)sc2c1CC(C)(C)OC2 | ? | ? | 3% | ? | i | ?
O=C(CSc1ccc(-c2cccnc2)nn1)Nc1ccccc1 | -11% | -3% | 10% | ? | i | -9%
CCc1cccc(C)c1NC(=O)c1nc2ccccc2nc1N1CCCCC1 | -50% | ? | · | i | i | ·
CCOc1ccc(-c2cc3c(=O)n(CC(=O)NCc4ccc(Cl)cc4)ccn3n2)cc1 | 0% | -14% | · | i | i | ·
Cc1cccc(NC(=O)c2sc3nc4c(cc3c2N)CCCCCC4)c1C | 0.65µM* | 1.5µM* | · | i | ? | ·
COc1ccc(/C=C/C(=O)NC(=S)NNC(=O)Cc2cccs2)cc1OC | ? | 16µM* | -20% | i | i | -26%
COc1ccc(N2CC(C)Cn3c2nc2c3c(=O)n(Cc3ccc(C)cc3)c(=O)n2C)c(OC)c1 (centres undefined) | 16µM* | ? | 0% | i | i | 1%
Cc1c(C(=O)NCc2ccccn2)sc2nc(-c3ccccc3)cn12 | ? | ? | ? | i | 9.2µM* | ?
CC(C)(C)Nc1nc(Cl)nc(N(C#N)CN2C(=O)c3ccccc3S2(=O)=O)n1 | ? | ? | -5% | i | i | ?
CC(C)C[C@H]1CN([C@@H](Cc2ccc(O)cc2)CN2CCCC2CN2C(=S)NC[C@@H]2Cc2ccccc2)C(=S)N1CC1CCCCC1 (some centres undefined) | 15µM* | 16µM* | -17% | ? | i | -4%
CC1CCC(N(C)C(=O)CN2C(=O)NC(c3ccccc3)(c3ccccc3)C2=O)CC1 (centres undefined) | ? | 23µM* | -17% | i | i | -6%
Cc1ccc(C)c(CNC(=O)C2CCN(c3nc4ccccc4nc3C(F)(F)F)CC2)c1 | ? | ? | · | i | i | ·
